Assay results published in ChEMBL document CHEMBL4296182, “CO-ADD screening of NIH NCI Diversity Set V”.
For part of these data: Measured potencies and affinities stand elsewhere.

Tests used:
[1] = test system: Staphylococcus aureus; test: Antibacterial activity against Staphylococcus aureus MRSA ATCC 43300 (CO-ADD:GP_020); MIC in CAMBH media using NBS plates, by Resazurin F(560/590); assay type: functional; conditions: Concentration 20 uM, ASSAY_TEST Inhibition of Bacterial Growth, detection method Resazurin, Fluorescence (ex560/em590), MEDIA CAMHB, plate type 384well, CORNING #3640, time 18 hr
[2] = test system: Acinetobacter baumannii; test: Antibacterial activity against Acinetobacter baumannii ATCC 19606 (CO-ADD:GN_034); MIC in CAMBH media using NBS plates, by Resazurin F(560/590); assay type: functional; conditions: Concentration 20 uM, ASSAY_TEST Inhibition of Bacterial Growth, detection method Resazurin, Fluorescence (ex560/em590), MEDIA CAMHB, plate type 384well, CORNING #3640, time 18 hr
[3] = test system: Escherichia coli; test: Antibacterial activity against Escherichia coli ATCC 25922 (CO-ADD:GN_001); MIC in CAMBH media using NBS plates, by Resazurin F(560/590); assay type: functional; conditions: Concentration 20 uM, ASSAY_TEST Inhibition of Bacterial Growth, detection method Resazurin, Fluorescence (ex560/em590), MEDIA CAMHB, plate type 384well, CORNING #3640, time 18 hr
[4] = test system: Klebsiella pneumoniae; conditions: Concentration 20 uM; ASSAY_TEST Inhibition of Bacterial Growth; detection method Absorption (OD600); MEDIA CAMHB; plate type 384well; NBS; CORNING #3640; time 18 hr
[5] = test system: Candida albicans; conditions: 20 µM
[6] = test system: Cryptococcus neoformans; conditions: Concentration 20 uM; ASSAY_TEST Inhibition of Fungal Growth; detection method Resazurin; Absorption (OD600-OD570); plate type 384well; NBS; CORNING #3640

Row | Structure (SMILES) | Inhibition [1] [%] | Inhibition [2] [%] | Inhibition [3] [%] | Inhibition [4] [%] | Inhibition [5] [%] | Inhibition [6] [%]
1 | CCCCn1ccnc1C | -0.22 | -5.26 | 4.7 | 8.98 | 0.01 | -3.23
2 | CCN(CC)c1ccc(/C=C/c2cc(-c3ccccc3)c3ccccc3n2)cc1 | 16.67 | 5.92 | 4.61 | 11.78 | 4.35 | -9.69
3 | O=C(NC(=S)Nc1cccc2c(O)cccc12)c1cccc(Br)c1 | 25.64 | -2.51 | 14.87 | 10.97 | 12.3 | -5.01
4 | CC(C)(CO)N1CCN(C(S)=Nc2ccccc2)CC1 | -0.05 | 2.01 | -1.36 | 29.13 | 8.13 | -5.08
5 | O=[N+]([O-])c1c(N2CCN(CCO)CC2)nc2ccccn12 | 9.01 | -8.14 | 6.29 | 3.38 | -0.65 | -4.29
6 | Cc1cc(C)n(C(=N)NC(=O)c2ccccc2)n1 | 12.05 | 6.54 | -0.32 | 6.77 | 6.7 | -12
7 | CCC(C)c1c(N)n(S(=O)(=O)c2ccc(C)cc2)oc1=O (stereo unspecified) | 12.19 | -9.07 | 9 | 8.85 | 1.8 | -2.18
8 | CCOc1cc2c(Cl)ncnc2c(OCC)c1OCC | 4.34 | -8.17 | 3.68 | 0.85 | 2.82 | -6.05
9 | O=C1OCC/C1=C\c1ccc2c(c1)OCO2 | 9.07 | -7.38 | 9.99 | 4.4 | 3.83 | 0.17
10 | CO/N=C1/C=C(C)C(=O)C(C)=C1C | 4.57 | -1.27 | 14.83 | 1.18 | -2 | -4.8
11 | Cc1ccc2c(c1)c1ccc3c(c1n2C)C(=O)C=CC3=O | 2.62 | -23.42 | 6.78 | 6.78 | 22.6 | 22.59
12 | CCOC(=O)c1c(O)cc(C)nc1O | 3.86 | -15.92 | 14.23 | 12.49 | 3.14 | 13.8
13 | COc1cccc(OCC(O)CN2CCN(c3ccccc3)CC2)c1 (stereo unspecified) | 10.13 | -11.48 | -4.05 | 23.2 | -2.19 | -13.63
14 | CCOC(=O)c1cc(OCC)c2c(ccc3ccccc32)n1 | -12.94 | 1.72 | -4.9 | 7.15 | 2.28 | -11.11
15 | NCC(=O)Nc1ccc(Cl)cc1C(=O)c1ccc[nH]1 | -7.1 | -14.48 | 6.3 | 6.27 | 1.44 | -13.13
16 | CN(/N=N/c1[nH]cnc1C(=O)NN)C1CCCCC1 | 8.69 | 8.54 | -4.79 | 11.56 | 3.97 | -4.73
17 | CCOC(=O)C(=O)Cc1cccnn1 | 12.36 | -7.97 | 16.74 | 15.16 | 9.85 | -1.54
18 | CCCCn1c(OC(=S)N(CC)CC)cc(C)nc1=S | 3.12 | 15.13 | -6.8 | 13.25 | 7.15 | -2.34
19 | c1ccc2c(c1)nnn2-c1ccncc1 | -3.68 | -2.01 | -7.33 | 4.04 | 1.59 | -7.26
20 | CCOC(=O)c1nc(O)c2c3c(sc2n1)CCCC3 | 16.28 | -13.3 | 15.58 | 5.02 | 10 | -8.42
21 | O=C(c1ccccc1)C1N=NCC1c1ccc(Cl)cc1 (stereo unspecified) | 21.05 | 1.64 | 18.84 | 8.27 | 8.01 | -11.46
22 | Cn1c(=O)c2nc(CNc3ccc(C(=O)O)cc3)[nH]c2n(C)c1=O | -13.67 | 2.67 | -18.91 | 4.5 | 2.41 | 17.72
23 | CCCCCOc1ccc(N2C(=O)C(C)CNC2=S)cc1 (stereo unspecified) | 15.96 | 8.82 | 2.34 | 9.59 | -1.3 | -8.51
24 | CCOP(=O)(OCC)/C(C#N)=C/c1c[nH]c2ccccc12 | 16.69 | 9.53 | -1.43 | 13.34 | -0.38 | -5.67
25 | Cc1ccc(NC(=O)Nc2nc3ccccc3s2)cc1NC(=O)Nc1nc2ccccc2s1 | -1.63 | -10.02 | 17.87 | 8.92 | -2.38 | -1.68
26 | O=C(Nc1ccc(C2=NCCCN2)cc1)Nc1ccc(C2=NCCCN2)cc1 | 7.85 | 9.82 | -5.49 | 24.63 | 1.67 | -6.84

Row | Structure (SMILES) | Inhibition [1] [%] | Inhibition [2] [%] | Inhibition [3] [%] | Inhibition [4] [%] | Inhibition [5] [%] | Inhibition [6] [%]
27 | CCSc1nc(O)cc(O)n1 | 23.71 | -7.74 | 11.78 | 13.65 | 4.28 | 3.85
28 | COC(=O)c1cc(C)nc2c(C)cc3[nH]c4ccccc4c3c12 | -3.37 | -0.23 | -15.24 | 17.6 | 8.78 | 0.02
29 | O=c1cc(-c2cccnc2)oc2c1ccc1ccccc12 | 20.75 | -10.07 | 18.5 | -1.55 | 29.4 | -11.93
30 | CN(CC(=O)O)Cc1oc(CO)cc(=O)c1O | 10.58 | -10.6 | 6.09 | 19.22 | 0.31 | -9.52
31 | Clc1ccc(-c2nc(-c3cc4cc(Cl)ccc4o3)cs2)cc1 | -3.66 | 8.53 | 11.7 | 9.81 | 1.45 | -4.29
32 | CC1=C(c2ccccc2)C=NNCC1=O | 7.06 | -11.86 | 19.62 | 15.54 | 3.87 | -8.22
33 | O=C(OCC1CCC=CO1)C1CCC=CO1 (stereo unspecified) | 6.99 | -10.56 | 3.07 | 7.72 | 0.31 | -9.47
34 | C(COC1CC2CC1C1C2CC2OC21)OC1CC2CC1C1C2CC2OC21 (stereo unspecified) | 7.31 | 15 | 5.47 | 11.14 | -1.79 | -10.71
35 | O=C(N(c1ccccc1)c1ccccc1)N(c1ccccc1)c1ccccc1 | 13.33 | 0.28 | 8.76 | 13.27 | 9.21 | -13.12
36 | C=CCOc1ccnc(-c2ccccc2)n1 | -3.88 | -11.54 | 5 | 9.63 | 1.14 | -7.2
37 | O=C(Nc1ccc(Cl)c([N+](=O)[O-])c1)Nc1nc2ccccc2s1 | 44.46 | 0.46 | 3.52 | 21.95 | 9.03 | 11.69
38 | O=C1NC(=O)C2(CCc3ccccc32)N1 (stereo unspecified) | -0.71 | -7.84 | 5.32 | 9.04 | 4.28 | 0.2
39 | S=C(SCc1cc(Cl)cc2c1OCOC2)N1CCSCC1 | 8.1 | -7.54 | 10.68 | 22.79 | 13.5 | 0.8
40 | CC1=NN(c2ccccc2)C(=O)C1/N=N/c1ccc(S(N)(=O)=O)cc1 (stereo unspecified) | -7.63 | 9.06 | 7.33 | 5.84 | 11.2 | -4.3
41 | CSc1ccc2c(c1)C(N1CCN(C)CC1)Cc1ccccc1S2.O=C(O)/C=C\C(=O)O (stereo unspecified) | -0.23 | -8.02 | 11.6 | 5.53 | 2.59 | -7.96
42 | CC(=O)NC1(C(=O)O)CCCC1 | 8.27 | -6.77 | 8.7 | 15.18 | 4.3 | 0.8
43 | Clc1[nH]cnc2nccc1-2 | 1.4 | -14.17 | 0.3 | 29.26 | 1.22 | -2.5
44 | C=CCNc1ncnc2sc(SC)nc12 | -6.85 | 14.45 | 5.94 | 7.44 | 10.1 | -10.12
45 | Cc1cc(O)c2c(O)[nH]nc2n1 | 14.32 | -13.07 | 7.82 | 1.49 | -3.37 | -5
46 | CC(C)COC(=O)NC1c2ccccc2Oc2ccccc21 | 8.22 | -2.15 | 3.09 | 8.74 | 5.64 | -2.37
47 | O=[N+]([O-])c1cccnc1Oc1cc(Cl)c(Cl)cc1Cl | 13.29 | 1.57 | 1.62 | 4.9 | 1.25 | -4.41
48 | CCS(=O)(=O)C1C(=O)N(C)C(S(=O)(=O)CC)C(=O)N1C (stereo unspecified) | 23.63 | 9.14 | 3.65 | 7.03 | 1.37 | -11.73
49 | NC(=O)/C(=C\c1ccncc1)c1cccc2ccccc12 | 3.23 | -18.71 | 6.96 | 13.72 | -4.11 | -6.45
50 | CCCCCC(=O)C(=O)c1ccc(O)cc1O | 10.4 | 8.8 | -2.2 | 16.02 | 6.66 | -6.56
51 | O=C(Nc1ccc2ccccc2c1)c1ccc(Cl)cc1Cl | 8.36 | -2.05 | 3.67 | -0.53 | -0.67 | -1.28
